The record followed here is article PMC5700166.

Changes are numbered by the printed parent chain.

What all share (experiment): protein-binding microarray (PBM); PBM: ~300 nM protein, 6 mM HEPES pH 7.8, 80 mM KCl, 0.5 mM EDTA, 0.5 mM EGTA, 6% glycerol, 35 ng/ul poly-dIdC, 1% milk, 1 h, room temperature; Ap Aiptasia and Nv Nematostella (sea anemones) / Co Capsaspora / Aq Amphimedon (sponge) / Dm Drosophila / Hu human; RHD is the Rel homology domain; high values mean tight binding
What all share (details): dsDNA, one strand shown

One assay concerns the target T1, GST-Ap-NF-kB RHD (Exaiptasia pallida (Aiptasia), UniProt A0A913YAJ5 2-422).
T1 sequence: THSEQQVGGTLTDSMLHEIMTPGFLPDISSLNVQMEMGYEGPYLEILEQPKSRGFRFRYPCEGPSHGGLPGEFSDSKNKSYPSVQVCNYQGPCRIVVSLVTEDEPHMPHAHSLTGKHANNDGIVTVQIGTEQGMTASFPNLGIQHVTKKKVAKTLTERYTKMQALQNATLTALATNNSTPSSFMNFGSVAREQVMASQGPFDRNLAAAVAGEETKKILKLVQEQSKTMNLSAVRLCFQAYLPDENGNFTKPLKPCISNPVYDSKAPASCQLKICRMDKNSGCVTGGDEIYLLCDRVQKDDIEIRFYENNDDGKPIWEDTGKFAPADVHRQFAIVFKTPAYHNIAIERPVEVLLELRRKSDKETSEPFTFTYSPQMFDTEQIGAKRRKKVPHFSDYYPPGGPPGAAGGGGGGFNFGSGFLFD

Assay [1] has as its target T2, GST-Nv-NF-kB (Cys allele) (Nematostella vectensis, UniProt E5G601 2-411).
T2 sequence: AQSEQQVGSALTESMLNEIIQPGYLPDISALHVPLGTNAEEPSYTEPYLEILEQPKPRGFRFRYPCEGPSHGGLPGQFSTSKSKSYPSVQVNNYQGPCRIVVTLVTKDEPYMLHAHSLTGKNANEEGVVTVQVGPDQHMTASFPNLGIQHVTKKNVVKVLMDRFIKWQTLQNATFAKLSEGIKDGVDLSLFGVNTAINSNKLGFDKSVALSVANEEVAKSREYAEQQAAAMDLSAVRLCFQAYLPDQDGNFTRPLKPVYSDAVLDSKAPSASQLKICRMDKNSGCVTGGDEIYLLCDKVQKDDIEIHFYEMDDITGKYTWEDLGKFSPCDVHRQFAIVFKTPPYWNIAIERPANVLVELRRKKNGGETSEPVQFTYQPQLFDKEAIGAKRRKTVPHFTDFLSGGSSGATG

Assay [2] concerns the target T3, GST-Nv-NF-kB (Ser allele) (Nematostella vectensis, UniProt A7UNT2 2-411).
T3 sequence: T2 sequence with Q21R, C66S, S207N, E215Q, V217A, E225K, A268E, D399E

The target in a further assay is T4, GST-Co-NF-kB (Capsaspora owczarzaki, UniProt F1ARL5 200-546).
T4 sequence: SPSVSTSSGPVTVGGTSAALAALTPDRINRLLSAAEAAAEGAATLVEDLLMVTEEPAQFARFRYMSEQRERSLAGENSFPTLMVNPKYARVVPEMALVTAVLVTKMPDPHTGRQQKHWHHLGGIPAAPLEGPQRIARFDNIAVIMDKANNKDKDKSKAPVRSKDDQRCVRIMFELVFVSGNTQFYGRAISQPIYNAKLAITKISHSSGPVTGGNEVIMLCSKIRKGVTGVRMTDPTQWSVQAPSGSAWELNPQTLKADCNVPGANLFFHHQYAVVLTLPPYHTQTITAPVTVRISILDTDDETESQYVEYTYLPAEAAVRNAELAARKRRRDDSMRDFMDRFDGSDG

A further assay has as its target T5, GST-Dm-Relish (Drosophila melanogaster, UniProt Q94527 99-473).
T5 sequence: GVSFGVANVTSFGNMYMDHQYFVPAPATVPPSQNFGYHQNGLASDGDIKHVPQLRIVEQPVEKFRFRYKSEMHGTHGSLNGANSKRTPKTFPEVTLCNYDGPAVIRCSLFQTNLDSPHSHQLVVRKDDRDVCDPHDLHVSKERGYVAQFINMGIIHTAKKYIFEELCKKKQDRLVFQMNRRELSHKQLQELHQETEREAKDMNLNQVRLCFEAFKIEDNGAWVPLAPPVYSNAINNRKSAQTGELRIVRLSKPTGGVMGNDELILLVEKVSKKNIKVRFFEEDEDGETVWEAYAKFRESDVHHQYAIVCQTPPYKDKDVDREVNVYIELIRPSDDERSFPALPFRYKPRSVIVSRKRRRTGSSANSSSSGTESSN

The target in a further assay is T6, GST-Aq-NF-kB (Amphimedon queenslandica, UniProt A9Y5G7 2-389).
T6 sequence: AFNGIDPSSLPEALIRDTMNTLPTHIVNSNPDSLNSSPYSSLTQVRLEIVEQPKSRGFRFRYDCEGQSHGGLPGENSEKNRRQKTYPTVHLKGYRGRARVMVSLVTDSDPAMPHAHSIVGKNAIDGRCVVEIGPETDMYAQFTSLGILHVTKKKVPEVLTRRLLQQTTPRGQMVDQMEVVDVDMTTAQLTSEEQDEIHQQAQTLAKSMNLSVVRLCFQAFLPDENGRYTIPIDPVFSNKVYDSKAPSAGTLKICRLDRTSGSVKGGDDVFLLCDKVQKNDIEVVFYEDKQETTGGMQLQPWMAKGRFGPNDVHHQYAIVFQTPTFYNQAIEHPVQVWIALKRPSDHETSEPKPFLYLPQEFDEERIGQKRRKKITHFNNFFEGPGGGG

The next assay addresses GST-Hu-p50 (Homo sapiens, UniProt P19838 7-356).

GST-Hu-p50, sequence (P19838 7-356): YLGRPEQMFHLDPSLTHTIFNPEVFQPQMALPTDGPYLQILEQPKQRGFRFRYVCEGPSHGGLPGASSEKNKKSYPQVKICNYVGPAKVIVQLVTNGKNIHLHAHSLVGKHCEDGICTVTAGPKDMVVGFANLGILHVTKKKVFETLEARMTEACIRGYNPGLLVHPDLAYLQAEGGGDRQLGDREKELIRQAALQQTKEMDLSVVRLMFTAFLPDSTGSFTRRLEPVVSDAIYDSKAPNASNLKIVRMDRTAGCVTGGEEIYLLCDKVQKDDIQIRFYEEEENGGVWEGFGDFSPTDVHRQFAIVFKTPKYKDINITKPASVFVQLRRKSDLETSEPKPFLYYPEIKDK

With “CCGATTAACATCAAGGGGAATAATGATGTTAATCGGGTCTTGATTCGCTTGACGCTGCTG”, the binding signal with GST-Ap-NF-kB RHD came to 5.34 z-score; in assay [1] it was 8.01 z-score; in assay [2], 8.1 z-score; with GST-Co-NF-kB, 7.2 z-score; in the assay with GST-Dm-Relish, 4.17 z-score; in the assay with GST-Aq-NF-kB, 5.64 z-score. Also, the binding signal in the assay with GST-Hu-p50 was 5.62 z-score.

Turning to “CCGATTAACATCAAGCACCCCCCTGATGTTAATCGGGTCTTGATTCGCTTGACGCTGCTG”, the binding signal stood at 5 z-score with GST-Ap-NF-kB RHD; 3.3 z-score in assay [1]; 3.81 z-score in assay [2]; 3.39 z-score with GST-Co-NF-kB; 4.97 z-score with GST-Dm-Relish; 4.27 z-score with GST-Aq-NF-kB. Further, the binding signal with GST-Hu-p50 is 4.29 z-score.

Consider “CCGATTAACATCAAGGAGTTCCCTGATGTTAATCGGGTCTTGATTCGCTTGACGCTGCTG”, for which the binding signal with GST-Ap-NF-kB RHD amounted to 3.02 z-score; in assay [1], 2.29 z-score; in assay [2], 1.06 z-score; with GST-Co-NF-kB, 1.52 z-score; in the assay with GST-Dm-Relish it was 5.39 z-score; with GST-Aq-NF-kB, 4.24 z-score. Further, the binding signal with GST-Hu-p50 amounted to 2.1 z-score.

Turning to “CCGATTAACATCAGATATTCCCATGATGTTAATCGGGTCTTGATTCGCTTGACGCTGCTG”, the binding signal in the assay with GST-Ap-NF-kB RHD worked out at 3.86 z-score; in assay [1], 3.21 z-score; in assay [2], 3.17 z-score; with GST-Co-NF-kB it was 2.8 z-score; with GST-Dm-Relish, 1.78 z-score; with GST-Aq-NF-kB it was 2.67 z-score. In the assay with GST-Hu-p50, this sequence gave a binding signal of 1.97 z-score.

As to “CCGATTAACATCAGGGAAACCCCTGATGTTAATCGGGTCTTGATTCGCTTGACGCTGCTG”, the binding signal with GST-Ap-NF-kB RHD is 10.6 z-score; in assay [1], 11.4 z-score; in assay [2], 9.7 z-score; with GST-Co-NF-kB it was 5.51 z-score; in the assay with GST-Dm-Relish, 9.95 z-score; in the assay with GST-Aq-NF-kB it was 10 z-score. Moreover, the binding signal with GST-Hu-p50 worked out at 6.82 z-score.

“CCGATTAACATCAGAAAACCCCATGATGTTAATCGGGTCTTGATTCGCTTGACGCTGCTG”: the binding signal stood at 6.36 z-score in the assay with GST-Ap-NF-kB RHD; 5.53 z-score in assay [1]; 4.86 z-score in assay [2]; 1.75 z-score with GST-Co-NF-kB; 8.35 z-score with GST-Dm-Relish; 5.03 z-score with GST-Aq-NF-kB. In the assay with GST-Hu-p50, the binding signal is 5.88 z-score.

Regarding “CCGATTAACATCAGGGACTACCCTGATGTTAATCGGGTCTTGATTCGCTTGACGCTGCTG”, the binding signal in the assay with GST-Ap-NF-kB RHD came to 6.16 z-score; in assay [1], 5.24 z-score; in assay [2], 4.07 z-score; with GST-Co-NF-kB it was 1.8 z-score; with GST-Dm-Relish, 7.1 z-score; with GST-Aq-NF-kB, 7.57 z-score. For the same sequence, the binding signal with GST-Hu-p50 is 4.13 z-score.

In the case of “CCGATTAACATCAGGGGGAAAGATGATGTTAATCGGGTCTTGATTCGCTTGACGCTGCTG”, the binding signal with GST-Ap-NF-kB RHD was 5.81 z-score; in assay [1], 5.7 z-score; in assay [2] it was 7.72 z-score; with GST-Co-NF-kB it was 8.03 z-score; with GST-Dm-Relish, 2.89 z-score; with GST-Aq-NF-kB, 5.04 z-score. In addition, the binding signal with GST-Hu-p50 was determined as 5.75 z-score.

In the case of “CCGATTAACATCAGGTTTCCCCATGATGTTAATCGGGTCTTGATTCGCTTGACGCTGCTG”, the binding signal is 6.59 z-score with GST-Ap-NF-kB RHD; 7.14 z-score in assay [1]; 8.78 z-score in assay [2]; 7.88 z-score with GST-Co-NF-kB; 4.69 z-score in the assay with GST-Dm-Relish; 5.35 z-score with GST-Aq-NF-kB. This sequence also had a binding signal with GST-Hu-p50 of 5.34 z-score.

Take “CCGATTAACATCAAATATCCCCCTGATGTTAATCGGGTCTTGATTCGCTTGACGCTGCTG”: the binding signal came out at 8.79 z-score with GST-Ap-NF-kB RHD; 8.51 z-score in assay [1]; 8.83 z-score in assay [2]; 8.39 z-score in the assay with GST-Co-NF-kB; 7.63 z-score with GST-Dm-Relish; 6.9 z-score in the assay with GST-Aq-NF-kB. Moreover, the binding signal in the assay with GST-Hu-p50 is 6.58 z-score.

As to “CCGATTAACATCAGGGGGAATAATGATGTTAATCGGGTCTTGATTCGCTTGACGCTGCTG”, the binding signal in the assay with GST-Ap-NF-kB RHD came to 7.08 z-score; in assay [1], 7.85 z-score; in assay [2], 8.87 z-score; with GST-Co-NF-kB, 10.1 z-score; with GST-Dm-Relish, 4.96 z-score; with GST-Aq-NF-kB, 5.33 z-score. In the assay with GST-Hu-p50, this sequence returned a binding signal of 6.75 z-score.
